# Laboratory results from PubChem BioAssay (EPA / NIEHS).
# Values joined by “and” are separate entries in the source; they are usually repeats but may differ in a detail not shown here. Equal entries are not always repeated. Inconclusive results are not listed. Active and inactive are the calls of the source. The calls were made as follows, unless noted: active = hit-call score of the fitted dose curve at least 0.9, where 1 is the maximum; inconclusive = response in the unintended direction; inactive = score below 0.9.
# Assays:
# [1] = CCTE_Simmons_MITO_basal_resp_rate: CCTE's HepG2 Seahorse XF Respirometric Screening Assay at Basal Respiratory State, Simmons Lab (AID 2284001; active = hit-call score of the fitted dose curve at least 0.9, where 1 is the maximum; inactive = score below 0.9); details: actives raise or lower the signal
# In short: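 HepG2 respirometry; 7-pt titration 125 nM–100 uM final; kinetic OCR at 6 min intervals for 72 min; n=3 biological, technical singles; DMSO baseline, gain or loss fit; fenpyroximate (decrease) and 2,4-DNP (increase) controls.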
# [2] = CCTE_Simmons_MITO_max_resp_rate: CCTE's HepG2 Seahorse XF Respirometric Screening Assay at Maximal Respiratory State [uncoupled], Simmons Lab (AID 2284002; active = hit-call score of the fitted dose curve at least 0.9, where 1 is the maximum; inactive = score below 0.9); details: actives raise or lower the signal
# In short: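 Maximal (FCCP-uncoupled) respiration rate in HepG2, from Seahorse kinetic OCR over 72 min at 6 min cycles. Compounds at 125 nM–100 uM final, 7 points, three biological replicates; both directions fit relative to DMSO.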
# [3] = CCTE_Simmons_MITO_inhib_resp_rate: CCTE's HepG2 Seahorse XF Respirometric Screening Assay at Inhibited Respiratory State [full ETC block], Simmons Lab (AID 2284006; active = hit-call score of the fitted dose curve at least 0.9, where 1 is the maximum; inactive = score below 0.9); details: actives raise or lower the signal
# In short: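 HepG2 cells on Seahorse XF96; oxygen consumption measured after test compound, then FCCP, then rotenone/antimycin A injections over 72 min. Test chemicals at 7 concentrations, 125 nM–100 uM final. OCR fitted bidirectionally versus DMSO.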
# [4] = CCTE_Simmons_MITO_viability: CellTiter-Glo Viability Assessment for CCTE's HepG2 Seahorse XF Respirometric Screening Assay [post-hoc], Simmons Lab (AID 2284007)
# In short: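 HepG2 cells from the Seahorse XF respirometry run were exposed 90 min to a 7-point series, 125 nM–100 uM final, DMSO vehicle; ATP content then read by luciferase luminescence. Three biological replicates, technical singles; loss of signal fitted versus DMSO.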
# [5] = CCTE_Harrill_HTTr_Viability_MCF7: CCTE's 6-hour Cell Viability Assessment for the High-Throughput Transcriptomics (HTTr) Platform, in MCF-7 cells cultured in DMEM + 10% fetal bovine serum, Harrill Lab (AID 2284010; active = hit-call score of the fitted dose curve at least 0.9, where 1 is the maximum; inactive = score below 0.9)
# In short: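 Membrane integrity was scored by high-content imaging of propidium iodide dye exclusion after a 6 h exposure across an eight-point dilution series. Data were fitted bidirectionally relative to DMSO as negative control and baseline.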
# [6] = CCTE_Harrill_HTTr_Apoptosis_MCF7: CCTE's 6-hour Apoptosis Assessment for the High-Throughput Transcriptomics (HTTr) Platform, in MCF-7 cells cultured in DMEM + 10% fetal bovine serum, Harrill Lab (AID 2284011; active = hit-call score of the fitted dose curve at least 0.9, where 1 is the maximum; inactive = score below 0.9)
# In short: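 High-content imaging of CellEvent Caspase 3/7 Green signal follows a six-hour exposure, with eight concentrations per chemical. MCF-7 cells grown in DMEM plus 10% fetal bovine serum; activity fitted in both directions against DMSO.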
# [7] = target: THRA (gene 7067) (UniProt P10827); experiment: TOX21_TRA_COA_Agonist_Followup_ratio: Tox21 Thyroid Hormone Receptor alpha Agonism through Coactivator Recruitment Follow-Up Assay, Ratio (AID 2283948; active = hit-call score of the fitted dose curve at least 0.9, where 1 is the maximum; inactive = score below 0.9)
# Chain of THRA (gene 7067) (P10827 whole entry, looked up, the tested form may be a part): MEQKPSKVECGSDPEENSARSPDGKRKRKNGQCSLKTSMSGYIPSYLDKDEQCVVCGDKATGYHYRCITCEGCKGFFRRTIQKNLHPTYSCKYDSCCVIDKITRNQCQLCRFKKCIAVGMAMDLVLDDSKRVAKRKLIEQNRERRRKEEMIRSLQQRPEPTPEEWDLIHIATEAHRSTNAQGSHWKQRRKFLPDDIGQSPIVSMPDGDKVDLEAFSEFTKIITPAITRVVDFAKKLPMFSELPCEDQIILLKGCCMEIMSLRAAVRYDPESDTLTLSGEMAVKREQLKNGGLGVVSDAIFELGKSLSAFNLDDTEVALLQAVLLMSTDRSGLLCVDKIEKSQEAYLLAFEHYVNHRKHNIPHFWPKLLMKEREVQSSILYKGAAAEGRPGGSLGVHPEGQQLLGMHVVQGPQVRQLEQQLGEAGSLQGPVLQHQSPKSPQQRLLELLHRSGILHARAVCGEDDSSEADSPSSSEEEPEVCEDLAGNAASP
# In short: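 Cell-free TR-FRET coactivator recruitment: GST-tagged TRα LBD (2.5 nM) with 0.10% BSA was incubated with compound, then fluorescein-SRC-2 peptide (200 nM) and Tb-anti-GST antibody (2 nM) added. 520:495 nm ratio normalized to DMSO (0%) and T3 (100%).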
# [8] = TOX21_TRB_BLA_Agonist_Followup_viability: Viability Assessment in the Tox21 Thyroid Hormone Receptor beta Agonism Beta-lactamase (BLA) Follow-Up Assay (AID 2283956)
# In short: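 TRb-bla HEK293T cells (GAL4-DBD/human TRb LBD) in 2% charcoal-stripped FBS medium were exposed 18 h at 37C to 11 concentrations in triplicate. CellTiter-Glo ATP luminescence was read after 30 min at room temperature, with bidirectional fitting against DMSO.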
# [9] = target: THRB (gene 7068) (UniProt P10828); experiment: TOX21_TRB_COA_Agonist_Followup_ratio: Tox21 Thyroid Hormone Receptor beta Agonism through Coactivator Recruitment Follow-Up Assay, Ratio (AID 2283963; active = hit-call score of the fitted dose curve at least 0.9, where 1 is the maximum; inactive = score below 0.9)
# Chain of THRB (gene 7068) (P10828 whole entry, looked up, the tested form may be a part): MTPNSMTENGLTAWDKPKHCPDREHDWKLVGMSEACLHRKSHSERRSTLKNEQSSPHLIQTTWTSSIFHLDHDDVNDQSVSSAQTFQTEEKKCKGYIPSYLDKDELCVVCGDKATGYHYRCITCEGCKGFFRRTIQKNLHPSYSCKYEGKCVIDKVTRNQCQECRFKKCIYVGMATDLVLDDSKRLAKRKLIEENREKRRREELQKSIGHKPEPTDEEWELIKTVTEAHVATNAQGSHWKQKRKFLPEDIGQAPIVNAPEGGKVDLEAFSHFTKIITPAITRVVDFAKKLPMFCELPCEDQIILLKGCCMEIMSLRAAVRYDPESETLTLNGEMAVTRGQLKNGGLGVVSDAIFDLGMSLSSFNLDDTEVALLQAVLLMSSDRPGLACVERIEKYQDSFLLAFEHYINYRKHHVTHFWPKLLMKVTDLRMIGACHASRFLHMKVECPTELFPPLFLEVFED
# In short: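 First, the GST-fused TRβ ligand-binding domain (5.0 nM) was incubated with test compound in 0.10% BSA. Next, fluorescein-tagged SRC-2 peptide (200 nM) and terbium anti-GST antibody (2 nM) were added. Finally, TR-FRET emission ratios were normalized against DMSO and T3 controls.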
# [10] = target: Retinoic acid receptor RXR-alpha (Homo sapiens) (UniProt P19793); experiment: TOX21_TR_RXR_BLA_Agonist_Followup_ratio: Tox21 Thyroid Hormone Receptor beta Retinoid X Receptor alpha (RXRa) Agonism Beta-lactamase (BLA) Follow-Up Assay, Ratio (AID 2283968)
# Chain of Retinoic acid receptor RXR-alpha (Homo sapiens) (P19793 whole entry, looked up, the tested form may be a part): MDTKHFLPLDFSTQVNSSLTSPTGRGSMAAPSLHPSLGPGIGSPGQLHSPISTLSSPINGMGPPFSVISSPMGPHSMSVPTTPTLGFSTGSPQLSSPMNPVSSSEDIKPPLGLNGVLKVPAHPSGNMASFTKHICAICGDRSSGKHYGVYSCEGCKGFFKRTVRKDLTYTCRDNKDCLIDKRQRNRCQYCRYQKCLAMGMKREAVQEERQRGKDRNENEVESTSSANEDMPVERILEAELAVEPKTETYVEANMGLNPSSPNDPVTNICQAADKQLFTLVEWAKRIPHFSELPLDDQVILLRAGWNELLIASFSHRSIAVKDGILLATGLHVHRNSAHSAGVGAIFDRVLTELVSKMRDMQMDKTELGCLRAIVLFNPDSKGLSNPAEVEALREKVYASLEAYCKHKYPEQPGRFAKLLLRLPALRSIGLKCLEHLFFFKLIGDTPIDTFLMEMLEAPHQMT
# In short: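 RXRa-UAS-bla HEK293T cells (GAL4 beta-lactamase reporter) were treated with compounds at 11 concentrations in triplicate for 16 h at 37C/5% CO2, then loaded with CCF4-AM substrate for 2 h at room temperature; activity is the 460:530 nm ratio versus DMSO baseline.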
# [11] = TOX21_TR_RXR_BLA_Agonist_Followup_viability: Viability Assessment in the Tox21 Thyroid Hormone Receptor beta Retinoid X Receptor alpha (RXRa) Agonism Beta-lactamase (BLA) Follow-Up Assay (AID 2283970)
# In short: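 RXRa-UAS-bla HEK293T cells seeded at 2,500/well in phenol red-free DMEM with 2% charcoal-stripped FBS, exposed to compound 16h at 37C/5% CO2 in qHTS. Viability read by CellTiter-Glo ATP luminescence; bidirectional fitting against DMSO baseline, signal loss indicating cytotoxicity.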
# [12] = target: Nucleoli Translocation, AR (gene 367) (UniProt P10275); experiment: UPITT_HCI_U2OS_AR_TIF2_Nucleoli_Antagonist: University of Pittsburgh U2OS Androgen Receptor-Transcriptional Intermediary Factor 2 (AR-TIF2) Antagonism High Content Imaging Assay for Nucleoli Translocation (AID 2283997)
# Chain of Nucleoli Translocation, AR (gene 367) (P10275 whole entry, looked up): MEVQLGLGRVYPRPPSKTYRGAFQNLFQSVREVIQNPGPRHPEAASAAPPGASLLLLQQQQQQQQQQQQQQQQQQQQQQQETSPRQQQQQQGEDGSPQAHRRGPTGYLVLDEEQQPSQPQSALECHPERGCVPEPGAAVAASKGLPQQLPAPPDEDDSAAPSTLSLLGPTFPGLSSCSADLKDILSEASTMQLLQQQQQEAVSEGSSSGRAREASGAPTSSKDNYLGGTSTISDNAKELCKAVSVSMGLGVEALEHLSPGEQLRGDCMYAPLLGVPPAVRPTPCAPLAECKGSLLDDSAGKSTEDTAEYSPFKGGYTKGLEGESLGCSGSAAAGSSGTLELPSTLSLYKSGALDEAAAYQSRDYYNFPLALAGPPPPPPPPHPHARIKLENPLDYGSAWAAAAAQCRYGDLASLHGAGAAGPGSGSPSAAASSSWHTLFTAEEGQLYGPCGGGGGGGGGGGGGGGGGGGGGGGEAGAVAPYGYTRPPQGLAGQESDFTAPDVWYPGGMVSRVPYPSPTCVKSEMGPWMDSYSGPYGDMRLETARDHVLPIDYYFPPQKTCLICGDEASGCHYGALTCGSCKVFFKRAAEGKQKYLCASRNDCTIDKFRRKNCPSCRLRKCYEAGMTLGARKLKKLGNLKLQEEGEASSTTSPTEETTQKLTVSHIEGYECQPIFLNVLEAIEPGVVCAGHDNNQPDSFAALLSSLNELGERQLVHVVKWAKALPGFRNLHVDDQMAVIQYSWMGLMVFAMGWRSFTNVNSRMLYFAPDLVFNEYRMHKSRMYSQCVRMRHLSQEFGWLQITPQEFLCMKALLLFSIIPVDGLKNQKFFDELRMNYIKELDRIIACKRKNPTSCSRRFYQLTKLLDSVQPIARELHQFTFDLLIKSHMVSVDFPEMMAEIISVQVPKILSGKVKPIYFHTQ
# In short: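 Measured quantity was AR-RFP fluorescence localized to nucleoli in engineered U2OS cells also bearing TIF2-GFP, acquired on automated high-content imagers. Primary testing used 20 uM compound; actives were confirmed in triplicate wells.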
# [13] = target: Nucleoli Translocation, AR (gene 367) (UniProt P10275); experiment: UPITT_HCI_U2OS_AR_TIF2_Nucleoli_Agonist: University of Pittsburgh U2OS Androgen Receptor-Transcriptional Intermediary Factor 2 (AR-TIF2) Agonism High Content Imaging Assay for Nucleoli Translocation (AID 2283998)
# In short: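 Nucleolar translocation of AR-RFP, with TIF2-GFP coexpressed in human osteosarcoma U2OS, imaged by high-content fluorescence. Compounds tested singly at 20 uM final, confirmed in triplicate, then titrated 0.195–50 uM final; gain-of-signal relative to DMSO.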
# [14] = target: Ratio of Nucleoli Translocation and Cytoplasm, AR (gene 367) (UniProt P10275); experiment: UPITT_HCI_U2OS_AR_TIF2_Nucleoli_Cytoplasm_Ratio_Antagonist: University of Pittsburgh U2OS Androgen Receptor-Transcriptional Intermediary Factor 2 (AR-TIF2) Antagonism High Content Imaging Assay for Ratio of Nucleoli Translocation and Cytoplasm (AID 2283999);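 also: antagonists lower the DHT-driven ratio of nucleolar to cytoplasmic red signal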
# Chain of Ratio of Nucleoli Translocation and Cytoplasm, AR (gene 367) (P10275 whole entry, looked up): as above
# In short: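 U2OS cells expressing RFP-tagged human AR and GFP-tagged TIF2; compounds tested at 20 uM final (0.2% DMSO) in primary screen, 0.195–50 uM (0.5% DMSO) for concentration response. Readout: nucleolar-to-cytoplasmic red fluorescence ratio by high-content imaging, fitted relative to DHT.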
# [15] = target: Ratio of Nucleoli Translocation and Cytoplasm, AR (gene 367) (UniProt P10275); experiment: UPITT_HCI_U2OS_AR_TIF2_Nucleoli_Cytoplasm_Ratio_Agonist: University of Pittsburgh U2OS Androgen Receptor-Transcriptional Intermediary Factor 2 (AR-TIF2) Agonism High Content Imaging Assay for Ratio of Nucleoli Translocation and Cytoplasm (AID 2284000);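 also: hits raise the red nucleolar to cytoplasm ratio above vehicle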
# In short: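 Read-out first: nucleolar-to-cytoplasm ratio of red (AR-RFP) signal, quantified by high-content imaging in U2OS cells co-expressing TIF2-GFP. Activity is scored as signal increase over DMSO. Single-point screening used 20 uM final (0.2% DMSO).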
# [16] = TOX21_PR_LUC_Followup_Antagonist_viability: Viability Assessment in the Tox21 HEK293 Progesterone Receptor (PR) Antagonism Luciferase Follow-Up Assay (AID 2283940)
# In short: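 HEK293-PR-A-luc cells, precultured 5 days in assay medium with 10% charcoal-stripped FBS, were seeded at 3,000 cells/well, treated with compounds in DMSO for 16 h at 37C, and viability was read as cellular ATP by CellTiter-Glo luminescence.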
# [17] = TOX21_PR_LUC_Followup_Agonist_viability: Viability Assessment in the Tox21 HEK293 Progesterone Receptor (PR) Agonism Luciferase Follow-Up Assay (AID 2283941);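 also: loss of signal means cytotoxicity so actives lower viability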
# In short: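 HEK293-PR-A-luc cells, pre-cultured 5 days in 10% charcoal-stripped FBS, were seeded at 3,000 cells/well, rested 5 h at 37C, then given compound in DMSO for 16 h at 37C. Cellular ATP was read by CellTiter-Glo luminescence; signal loss indicates cytotoxicity.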
# [18] = CCTE_Shafer_MEA_acute_spike_number: CCTE's Neural Acute Assay for Total Number of Spikes, Shafer Lab (AID 2284008; active = hit-call score of the fitted dose curve at least 0.9, where 1 is the maximum; inactive = score below 0.9;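 as to AC50: curve fitted for decrease in spike count so AC50 reflects inhibitors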)
# In short: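 Total spike count from 40 min recordings before and during compound exposure (0.03-40 uM), given as per-well percent change. Cortical cultures from rat, DIV 13 or 15, 37 C; adaptive detection threshold 8x rms noise.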
# [19] = test system: DIO1 (gene 1733); experiment: CCTE_GLTED_hDIO1: CCTE's human Deiodinase 1 (DIO1) Inhibition Assay, Great Lakes Toxicology and Ecology Division (GLTED) Lab (AID 2283987);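 also: isolated human DIO1 enzyme in a cell-free setup rather than cells; enzyme activity read as free iodide liberated from substrate via Sandell-Kolthoff colorimetry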
# In short: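 Inhibition read as reduced iodide release: after 3 h of human DIO1 with chemical, free iodide is quantified colorimetrically (Sandell-Kolthoff cerium/arsenic reaction). Triplicate plates, DMSO baseline.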
structure (smiles),measurement,setting,value
O=C(O)C1(c2ccc3c(c2)OC[C@H](Cc2ccc(-c4ccccc4)cc2)[C@H]3O)CCCC1,AC50,[1],5.21 µM (active)
same,AC50,[2],8.48 µM (active)
same,outcome,[3],inactive
same,outcome,[4],inactive
same,outcome,[5],inactive
same,outcome,[6],inactive
CC1(C)COP(Oc2ccccc2)OC1,outcome,[7],inactive
same,outcome,[8],inactive
same,outcome,[9],inactive
same,outcome,[10],inactive
same,outcome,[11],inactive
COCCl,outcome,[12],inactive
same,outcome,[13],inactive
same,outcome,[14],inactive
same,outcome,[15],inactive
same,outcome,[5],inactive
same,outcome,[6],inactive
CCOP(=S)(OCC)Oc1ccc(Cl)cc1Cl,outcome,[16],inactive
same,outcome,[17],inactive
same,outcome,[5],inactive
same,outcome,[6],inactive
N#CCC#N,outcome,[12],inactive
same,outcome,[14],inactive
same,outcome,[5],inactive
same,outcome,[6],inactive
O=[N+]([O-])c1ccc(Nc2ccccc2)cc1,outcome,[16],inactive
same,outcome,[17],inactive
CC(C)CC(C)(c1ccc(O)cc1)c1ccc(O)cc1,outcome,[16],inactive
same,outcome,[17],inactive
Oc1cc(Cl)c(Cl)cc1Cl,AC50,[2],75.4 µM (active)
same,outcome,[3],inactive
same,outcome,[4],inactive
same,AC50,[18],36.3 µM (active)
same,outcome,[5],inactive
same,outcome,[6],inactive
OC(Cc1ccccc1Cl)(Cn1[nH]cnc1=S)C1(Cl)CC1 (configuration not stated),outcome,[12],inactive
same,outcome,[13],inactive
same,outcome,[14],inactive
same,outcome,[15],inactive
same,outcome,[5],inactive
same,outcome,[6],inactive
CC(=Cc1ccccc1)[N+](=O)[O-],AC50,[12],0.585 µM (active)
same,outcome,[13],inactive
same,AC50,[14],0.845 µM (active)
same,outcome,[15],inactive
CC(C)(C1CCC(O)CC1)C1CCC(O)CC1 (configuration not stated),outcome,[16],inactive
same,outcome,[17],inactive
O=C1c2ccccc2C(=O)C1C(=O)C(c1ccccc1)c1ccc(Cl)cc1 (configuration not stated),AC50,[19],19.8 µM (active)
same,AC50,[12],50 µM (active)
same,outcome,[13],inactive
same,outcome,[14],inactive
same,outcome,[15],inactive
CC(C)N(C(=O)CCl)c1ccccc1,AC50,[19],43.5 µM (active)
same,AC50,[12],16 µM (active)
same,outcome,[13],inactive
same,AC50,[14],11.4 µM (active)
same,outcome,[15],inactive
same,outcome,[5],inactive
same,outcome,[6],inactive
CCCCCCCCCCCCc1cccc(S(=O)(=O)O)c1,AC50,[19],129 µM (active)
same,outcome,[18],inactive
same,outcome,[5],inactive
same,outcome,[6],inactive
O=S1OC[C@@H]2[C@H](CO1)[C@]1(Cl)C(Cl)=C(Cl)[C@@]2(Cl)C1(Cl)Cl (some centres not stated),AC50,[12],32.2 µM (active)
same,outcome,[14],inactive
same,outcome,[5],inactive
same,outcome,[6],inactive
CNC(=O)O/N=C/C(C)(C)S(C)(=O)=O,outcome,[12],inactive
same,outcome,[13],inactive
same,outcome,[14],inactive
same,outcome,[15],inactive
same,outcome,[5],inactive
same,outcome,[6],inactive
Nc1ccc(-c2ccccc2)cc1,outcome,[16],inactive
same,outcome,[17],inactive
O=[N+]([O-])c1ccc(Cl)c([N+](=O)[O-])c1,AC50,[19],92.7 µM (active)
same,AC50,[12],1.9 µM (active)
same,AC50,[13],3.34 µM (active)
same,AC50,[14],2.39 µM (active)
same,AC50,[15],13.1 µM (active)
same,AC50,[5],67.7 µM (active) and 56.9 µM (active)
same,outcome,[6],inactive
